Data taken from PubChem BioAssay AID1159580 (chemical genetic matrix, 2015).
Out of some 5,500 compounds screened, about 2,000 (36%) were called active. About 18% were inconclusive and are not listed. Rule as the data show it: active = normalized growth mostly below about 0.91 (no sharp cut-off); inconclusive = no clear call, values can overlap the other calls; inactive = mostly above about 0.92. This is one part of the list.

Assay: chemical genetic growth profiling, strain panel (AID 1159580);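 also: tested at 20 µM; growth read once vehicle control cultures reached saturation at 30 °C; 1 = growth at the plate median or of vehicle wells; lower values mean less growth of the strain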
Details: S. cerevisiae deletion strains, growth OD

Measured: normalized growth

COC(=O)c1c(OC)cc2c(c1C)Oc1c(Cl)c(OC(C)=O)c(Cl)c(C)c1C(=O)O2
inactive: locus YAL021C, strain ccr4, stronger effect = lower value 1.02 | locus YAL026C, strain drs2, stronger effect = lower value 1 | locus YAL030W, strain snc1, stronger effect = lower value 0.994 | locus YBL061C, strain skt5, stronger effect = lower value 0.977 | locus YBR009C, strain hhf1, stronger effect = lower value 1.02 | locus YBR021W, strain FUR4, stronger effect = lower value 1.03 | locus YBR023C, strain chs3, stronger effect = lower value 0.978 | locus YBR171W, strain sec66, stronger effect = lower value 1 | locus YBR229C, strain ROT2, stronger effect = lower value 0.989 | locus YBR231C, strain swc5, stronger effect = lower value 0.987 | locus YBR279W, strain paf1, stronger effect = lower value 0.982 | locus YCL011C, strain gbp2, stronger effect = lower value 1.02 | locus YCL016C, strain dcc1, stronger effect = lower value 0.99 | locus YCL029C, strain bik1, stronger effect = lower value 1.01 | locus YCL061C, strain MRC1, stronger effect = lower value 1.01 | locus YCL069W, strain vba3, stronger effect = lower value 0.998 | locus YCR088W, strain abp1, stronger effect = lower value 0.988 | locus YDL005C, strain med2, stronger effect = lower value 1 | locus YDL035C, strain GPR1, stronger effect = lower value 1.01 | locus YDL040C, strain nat1, stronger effect = lower value 0.955 | locus YDL074C, strain BRE1, stronger effect = lower value 1.05 | locus YDL101C, strain DUN1, stronger effect = lower value 1.01 | locus YDL134C, strain PPH21, stronger effect = lower value 1.02 | locus YDL185W, strain tfp1, stronger effect = lower value 1.01 | locus YDL192W, strain arf1, stronger effect = lower value 1.01 | locus YDR001C, strain nth1, stronger effect = lower value 0.992 | locus YDR069C, strain doa4, stronger effect = lower value 0.998 | locus YDR101C, strain arx1, stronger effect = lower value 1.01 | locus YDR137W, strain rgp1, stronger effect = lower value 0.947 | locus YDR159W, strain sac3, stronger effect = lower value 0.948 | locus YDR162C, strain NBP2, stronger effect = lower value 1.03 | locus YDR195W, strain ref2 1.03 | locus YDR297W, strain sur2, stronger effect = lower value 1 | locus YDR318W, strain mcm21, stronger effect = lower value 1 | locus YDR334W, strain swr1, stronger effect = lower value 0.99 | locus YDR335W, strain msn5, stronger effect = lower value 1 | locus YDR388W, stronger effect = lower value 1.01 | locus YDR392W, strain spt3, stronger effect = lower value 0.866 | locus YDR502C, strain sam2, stronger effect = lower value 1 | locus YEL003W, strain gim4, stronger effect = lower value 1 | locus YEL037C, strain rad23, stronger effect = lower value 0.984 | locus YEL061C, strain CIN8 (second series), stronger effect = lower value 0.979 | locus YEL061C, strain CIN8, stronger effect = lower value 0.999 | locus YER015W, strain faa2, stronger effect = lower value 1.01 | locus YER016W, strain bim1, stronger effect = lower value 0.971 | locus YER110C, stronger effect = lower value 1.02 | locus YER111C, strain swi4, stronger effect = lower value 0.985 | locus YER155C, strain BEM2 (second series), stronger effect = lower value 1.01 | locus YER155C, strain BEM2, stronger effect = lower value 0.992 | locus YER167W, strain BCK2, stronger effect = lower value 1.02 | locus YFR010W, strain ubp6, stronger effect = lower value 0.975 | locus YGL078C, strain dbp3, stronger effect = lower value 1.01 | locus YGL086W, strain mad1, stronger effect = lower value 1.02 | locus YGL167C, strain pmr1, stronger effect = lower value 0.942 | locus YGL173C, strain kem1, stronger effect = lower value 0.983 | locus YGL227W, strain vid30, stronger effect = lower value 1 | locus YGL240W, strain doc1, stronger effect = lower value 0.964 | locus YGL248W, strain PDE1, stronger effect = lower value 1.01 | locus YGL253W, strain hxk2, stronger effect = lower value 0.977 | locus YGR078C, strain PAC10, stronger effect = lower value 1.01 | locus YGR135W, strain pre9, stronger effect = lower value 1.01 | locus YGR252W, strain gcn5, stronger effect = lower value 1.11 | locus YHR013C, strain ard1, stronger effect = lower value 0.966 | locus YHR027C, strain rpn1, stronger effect = lower value 1 | locus YHR030C, strain SLT2, stronger effect = lower value 1 | locus YHR079C, strain IRE1 (second series), stronger effect = lower value 0.997 | locus YHR094C, strain hxt1, stronger effect = lower value 1.01 | locus YHR129C, strain ARP1, stronger effect = lower value 1 | locus YHR142W, strain chs7, stronger effect = lower value 0.985 | locus YHR200W, strain rpn10, stronger effect = lower value 1.02 | locus YIL066C, strain RNR3, stronger effect = lower value 1.03 | locus YIL073C, strain SPO22, stronger effect = lower value 1.09 | locus YIL125W, strain kgd1, stronger effect = lower value 1.02 | locus YIR030C, strain dcg1, stronger effect = lower value 0.998 | locus YJL092W, strain hpr5, stronger effect = lower value 0.992 | locus YJL095W, strain BCK1 (second series), stronger effect = lower value 0.975 | locus YJL095W, strain BCK1, stronger effect = lower value 1.02 | locus YJL115W, strain asf1, stronger effect = lower value 0.996 | locus YJL129C, strain trk1, stronger effect = lower value 1.01 | locus YJL134W, strain LCB3, stronger effect = lower value 0.998 | locus YJL154C, strain vps35, stronger effect = lower value 0.972 | locus YJL164C, strain tpk1, stronger effect = lower value 1.01 | locus YJL166W, strain qcr8, stronger effect = lower value 1.01 | locus YJL168C, strain set2, stronger effect = lower value 0.996 | locus YJL187C, strain SWE1 (second series), stronger effect = lower value 1.02 | locus YJL187C, strain SWE1, stronger effect = lower value 0.975 | locus YJR043C, strain POL32, stronger effect = lower value 1.04 | locus YKL009W, strain mrt4, stronger effect = lower value 1.01 | locus YKL068W, stronger effect = lower value 0.988 | locus YKL085W, strain MDH1 (second series), stronger effect = lower value 1 | locus YKL085W, strain MDH1, stronger effect = lower value 1 | locus YKL160W, strain elf1, stronger effect = lower value 0.982 | locus YKL190W, strain CNB1, stronger effect = lower value 1.01 | locus YKR001C, strain vps1, stronger effect = lower value 1.04 | locus YKR026C, strain gcn3, stronger effect = lower value 0.996 | locus YKR091W, strain srl3, stronger effect = lower value 0.989 | locus YLL001W, strain dnm1, stronger effect = lower value 0.992 | locus YLL026W, stronger effect = lower value 1 | locus YLL041C, strain sdh2, stronger effect = lower value 0.988 | locus YLR027C, strain aat2, stronger effect = lower value 0.986 | locus YLR039C, strain RIC1, stronger effect = lower value 1.02 | locus YLR058C, strain SHM2, stronger effect = lower value 1 | locus YLR102C, strain apc9, stronger effect = lower value 1.01 | locus YLR221C, strain rsa3, stronger effect = lower value 1.01 | locus YLR258W, strain gsy2, stronger effect = lower value 0.998 | locus YLR262C, strain YPT6 (second series), stronger effect = lower value 0.979 | locus YLR262C, strain YPT6, stronger effect = lower value 1.03 | locus YLR268W, strain sec22, stronger effect = lower value 1.02 | locus YLR320W, strain mms22, stronger effect = lower value 0.946 | locus YLR330W, strain CHS5, stronger effect = lower value 0.998 | locus YLR342W, strain FKS1 (second series), stronger effect = lower value 1.05 | locus YLR342W, strain FKS1, stronger effect = lower value 0.978 | locus YLR357W, strain rsc2, stronger effect = lower value 1.02 | locus YLR370C, strain arc18, stronger effect = lower value 0.973 | locus YLR371W, strain rom2, stronger effect = lower value 1.01 | locus YLR384C, strain iki3, stronger effect = lower value 0.961 | locus YLR418C, strain cdc73, stronger effect = lower value 1.07 | locus YML016C, strain PPZ1, stronger effect = lower value 1 | locus YML032C, strain rad52, stronger effect = lower value 1.02 | locus YML120C, strain ndi1, stronger effect = lower value 1.01 | locus YML124C, strain tub3, stronger effect = lower value 1.03 | locus YMR058W, strain fet3, stronger effect = lower value 0.988 | locus YMR078C, strain ctf18, stronger effect = lower value 1.01 | locus YMR125W, strain sto1, stronger effect = lower value 0.997 | locus YMR129W, stronger effect = lower value 0.999 | locus YMR205C, strain PFK2, stronger effect = lower value 0.981 | locus YMR223W, strain ubp8, stronger effect = lower value 1 | locus YMR231W, strain pep5, stronger effect = lower value 0.974 | locus YMR263W, strain SAP30, stronger effect = lower value 1.02 | locus YMR307W, strain GAS1, stronger effect = lower value 1.03 | locus YNL067W, strain RPL9B, stronger effect = lower value 1.02 | locus YNL071W, strain lat1, stronger effect = lower value 0.997 | locus YNL209W, strain ssb2, stronger effect = lower value 1.01 | locus YNL233W, strain BNI4, stronger effect = lower value 1.03 | locus YNL248C, strain rpa49, stronger effect = lower value 0.995 | locus YNL250W, strain rad50, stronger effect = lower value 1.02 | locus YNL271C, strain bni1, stronger effect = lower value 1.02 | locus YNL298W, strain CLA4, stronger effect = lower value 1.03 | locus YNL307C, strain MCK1, stronger effect = lower value 1 | locus YNL322C, strain KRE1 (second series), stronger effect = lower value 1.02 | locus YNR049C, strain mso1, stronger effect = lower value 0.982 | locus YNR052C, strain pop2, stronger effect = lower value 1.01 | locus YOL006C, strain TOP1, stronger effect = lower value 1.29 | locus YOL012C, strain htz1 1.01 | locus YOL147C, strain pex11, stronger effect = lower value 0.999 | locus YOR001W, strain rrp6, stronger effect = lower value 0.988 | locus YOR061W, strain CKA2, stronger effect = lower value 1 | locus YOR069W, strain VPS5, stronger effect = lower value 1.01 | locus YOR070C, strain gyp1, stronger effect = lower value 0.974 | locus YOR080W, strain dia2, stronger effect = lower value 0.977 | locus YOR083W, strain WHI5, stronger effect = lower value 1.03 | locus YOR106W, strain vam3, stronger effect = lower value 1.03 | locus YOR136W, strain idh2, stronger effect = lower value 1.04 | locus YOR144C, strain elg1, stronger effect = lower value 1 | locus YOR184W, strain ser1, stronger effect = lower value 0.995 | locus YOR265W, strain rbl2, stronger effect = lower value 0.981 | locus YOR270C, strain vph1, stronger effect = lower value 0.96 | locus YOR290C, strain snf2, stronger effect = lower value 0.999 | locus YOR316C, strain cot1, stronger effect = lower value 1 | locus YPL051W, strain arl3, stronger effect = lower value 0.976 | locus YPL055C, strain LGE1, stronger effect = lower value 1.07 | locus YPL078C, strain atp4, stronger effect = lower value 0.996 | locus YPL106C, strain sse1, stronger effect = lower value 1.07 | locus YPL240C, strain hsp82, stronger effect = lower value 1 | locus YPR119W, strain clb2, stronger effect = lower value 1 | locus YPR141C, strain kar3, stronger effect = lower value 1.01 | locus YPR163C, strain tif3, stronger effect = lower value 1.02 | locus YPR167C, strain met16, stronger effect = lower value 0.992 | strain wtn01, stronger effect = lower value 1.03
